These results are taken from PubChem BioAssay (EPA / NIEHS).

For test [1], the target named is Paired box protein Pax-6 (Homo sapiens) (UniProt P26367). Description: ATG_Pax6_CIS: Attagene CIS-FACTORIAL HepG2 Assay for human Paired Box 6 (PAX6) (AID 2282956). The note with it: HepG2 CIS-FACTORIAL PAX6 reporter transcription, RNA readout; actives raise or lower the signal. Put shortly: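 Fluorescent RT-PCR products separated by capillary electrophoresis report PAX6-linked promoter mRNA in HepG2 cells 24 h post-dose. Curves fitted bidirectionally, DMSO as negative control.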

Test [2] can be described thus: ATG_PXRE_CIS: Attagene CIS-FACTORIAL HepG2 Assay for human Pregnane X Receptor Element (PXRE) (AID 2282957). The note with it: HepG2 Attagene CIS-FACTORIAL PXRE reporter, mRNA; actives raise or lower the signal. Put shortly: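 Endogenous transcription factor activity in HepG2 was gauged through induction of reporter mRNA driven by a cis-regulating promoter element, sampled 24 h post-treatment. Activity was fitted in both directions against DMSO negative control.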

A short description of test [3]: ATG_PPRE_CIS: Attagene CIS-FACTORIAL HepG2 Assay for human Peroxisome Proliferator-activated Response Element (PPRE) (AID 2282958). As to conditions: HepG2 PPRE cis-element reporter, Attagene transcription factor profiling; actives raise or lower the signal. Put shortly: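 HepG2 cells are transiently transfected with multiplexed cis-promoter reporter units to report endogenous PPAR activity. After 24 h dosing, reporter mRNA is read by RT-PCR and capillary electrophoresis. Fitting is bidirectional against DMSO.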

The nature of test [4]: ATG_RORE_CIS: Attagene CIS-FACTORIAL HepG2 Assay for human RAR-related Orphan Receptor Element (RORE) (AID 2282959). As to conditions: HepG2 Attagene cis-factorial RORE reporter, mRNA; actives raise or lower the signal. A digest of the protocol:
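HepG2 cells carrying transiently transfected cis-regulated reporter units; RORE-driven reporter mRNA quantified 24 h post-dosing by RT-PCR, 6-FAM primer extension, HpaI digestion and capillary electrophoresis. Bidirectional fit versus DMSO.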

Test [5] is described as follows: ATG_Sox_CIS: Attagene CIS-FACTORIAL HepG2 Assay for human SRY-box transcription factor (SOX) (AID 2282960). As to conditions: HepG2 Attagene cis-factorial SOX reporter, mRNA; actives raise or lower the signal. Put shortly: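 HepG2 cells transiently transfected with multiple cis-regulated reporter units, then dosed for 24 h. Reporter mRNA quantified by RT-PCR, fluorescent labelling, HpaI digestion and capillary electrophoresis; bidirectional fit versus DMSO.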

The target of test [6] is Transcription factor Sp1 (Homo sapiens) (UniProt P08047). Kind of test: ATG_Sp1_CIS: Attagene CIS-FACTORIAL HepG2 Assay for human Specificity Protein 1 (Sp1) (AID 2282961). As to conditions: HepG2 Sp1 cis-reporter transcription, actives raise or lower the signal. A digest of the protocol:
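HepG2 cells transiently transfected with multiplexed cis-regulated reporter constructs, chemical exposure 24 h. Reporter mRNA quantified by RT-PCR with capillary electrophoresis; bidirectional fit relative to DMSO.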

Test [7] addresses Signal transducer and activator of transcription 3 (Homo sapiens) (UniProt P40763). Description: ATG_STAT3_CIS: Attagene CIS-FACTORIAL HepG2 Assay for human Signal Transducer and Activator of Transcription 3 (STAT3) (AID 2282963). The note with it: HepG2, Attagene cis-factorial STAT3 reporter transcription; actives raise or lower the signal. A digest of the protocol: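 HepG2, MRTU-transfected, 24 h dosing. RNA → RT → PCR → FAM label → HpaI → CE. Bidirectional fit vs DMSO.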

Test [8] can be described thus: ATG_TA_CIS: Attagene CIS-FACTORIAL HepG2 Assay for human TA Basal Promoter (AID 2282964). The note with it: HepG2 Attagene CIS-factorial TA basal promoter reporter; actives raise or lower the signal. A digest of the protocol:
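Steps: transfect HepG2 with MRTUs; dose 24 h; isolate RNA, DNase-treat, reverse-transcribe; PCR and FAM-label reporter cDNA; digest with HpaI 2h at 37 C; run capillary electrophoresis. Activity fitted both directions against DMSO.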

Test [9] can be described thus: ATG_TCF_b_cat_CIS: Attagene CIS-FACTORIAL HepG2 Assay for human T-Cell-Factor with beta-catenin (TCF/b-cat) (AID 2282965). As to conditions: HepG2 TCF/beta-catenin cis-reporter transcription, actives raise or lower the signal. Put shortly: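 In this cis-format system, transfected HepG2 cells report endogenous transcription factor activity. Readout after 24 h exposure is reporter transcript abundance from RT-PCR and capillary electrophoresis, analysed for gain or loss of signal versus DMSO.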

Test [10] is described as follows: ATG_TGFb_CIS: Attagene CIS-FACTORIAL HepG2 Assay for human Transforming Growth Factor (TGF) (AID 2282967). The note with it: HepG2 Attagene CIS TGFb reporter, mRNA transcription; actives raise or lower the signal. Put shortly:
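Cells were dosed for 24 hours, after which total RNA was reverse-transcribed and reporter sequences amplified, labeled and sized by capillary electrophoresis. Activity was fitted in both directions against DMSO.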

For test [11], the target named is Nuclear receptor subfamily 1 group I member 3 (Homo sapiens) (UniProt Q14994). Description: ATG_CAR_TRANS: Attagene TRANS-FACTORIAL HepG2 Assay for human Constitutive Androstane Receptor (CAR) (AID 2282969; active = hit-call score of the fitted dose curve at least 0.9, where 1 is the maximum;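 note: activators raise reporter mRNA above DMSO so AC50 marks induction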). As to conditions: HepG2 Attagene TRANS-FACTORIAL CAR reporter. Put shortly: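 Steps: transient transfection of HepG2 with multiple GAL4-UAS reporter units; 24 h compound incubation; RNA isolation, RT-PCR, 6-FAM primer extension, HpaI digest; capillary electrophoresis. Gain-of-signal relative to DMSO negative control.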

The target of test [12] is Estrogen receptor (Homo sapiens) (UniProt P03372). Description: ATG_ERa_TRANS: Attagene TRANS-FACTORIAL HepG2 Assay for human Estrogen Receptor alpha (ERa) (AID 2282970; active = hit-call score of the fitted dose curve at least 0.9, where 1 is the maximum). As to conditions: HepG2 Attagene TRANS ERa GAL4 reporter, mRNA. A digest of the protocol: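 Transfected HepG2 cells carrying GAL4-UAS-driven reporter units were dosed for 24 hours. Total RNA was reverse-transcribed, reporter sequences PCR-amplified, FAM-labelled, HpaI-digested and resolved by capillary electrophoresis. Increases over DMSO control defined activity.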

Test [13] deals with X-box-binding protein 1 (Homo sapiens) (UniProt P17861). Description: ATG_Xbp1_CIS: Attagene CIS-FACTORIAL HepG2 Assay for human X-box Binding Protein 1 (XBP1) (AID 2282972). The note with it: HepG2 XBP1 cis-element reporter, Attagene multiplex; actives raise or lower the signal. A digest of the protocol:
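Multiplexed cis-reporter readout in transfected HepG2 liver cells. Exposure lasted 24 hours. Activity in either direction was fitted against DMSO as negative control and baseline.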

Test [14] in a line: ATG_GAL4_TRANS: Attagene TRANS-FACTORIAL HepG2 Assay for GAL4 (Internal Marker) (AID 2282976; active = hit-call score of the fitted dose curve at least 0.9, where 1 is the maximum). As to conditions: HepG2 Attagene TRANS GAL4 internal marker reporter. A digest of the protocol:
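Fluorescence from capillary electrophoresis of labelled RT-PCR products quantifies reporter mRNA induction after 24 h dosing of HepG2 cells carrying transfected GAL4-UAS reporter transcription units. Vehicle DMSO serves as baseline.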

Test [15] in a line: ATG_SREBP_CIS: Attagene CIS-FACTORIAL HepG2 Assay for human Sterol Regulatory Element Binding (SREBP) (AID 2282962). The note with it: HepG2 Attagene cis-factorial SREBP reporter, mRNA; actives raise or lower the signal. Put shortly:
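Endogenous factor activity is measured in HepG2 through multiplexed reporter units under cis-element control. Following a 24 h incubation, reporter transcripts are reverse-transcribed, PCR-amplified and sized by capillary electrophoresis; activity is fitted in both directions relative to DMSO.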

The nature of test [16]: ATG_TAL_CIS: Attagene CIS-FACTORIAL HepG2 Assay for human TAL Basal Promoter (AID 2282966).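 Note: background control endpoint measuring basal TAL promoter reporter mRNA not a specific factor.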 The note with it: HepG2 Attagene cis-factorial TAL promoter reporter; actives raise or lower the signal. Put shortly:
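Endogenous transcription-factor activity is sensed in HepG2 cells through transfected cis-promoter reporter constructs. After 24 h dosing, reporter transcripts are quantified by RT-PCR and capillary electrophoresis. Gain or loss of signal is fitted relative to DMSO.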

A short description of test [17]: ATG_VDRE_CIS: Attagene CIS-FACTORIAL HepG2 Assay for human Vitamin D Receptor Element (VDRE) (AID 2282968). The note with it: HepG2 VDRE cis-reporter transcription, actives raise or lower the signal. Put shortly: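 Steps: transfect HepG2 with multiple reporter transcription units; dose chemicals 24 h; isolate RNA; RT-PCR; label with 6-FAM primer extension; HpaI digest; capillary electrophoresis. Curves fitted both directions against DMSO.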

The nature of test [18]: ATG_M_19_TRANS: Attagene TRANS-FACTORIAL HepG2 Assay for M19 Transcription Factor (Internal Marker) (AID 2282974; active = hit-call score of the fitted dose curve at least 0.9, where 1 is the maximum). As to conditions: HepG2 Attagene TRANS-FACTORIAL M19 internal marker reporter. A digest of the protocol:
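HepG2 transiently transfected with GAL4-UAS multiplex reporter constructs, exposed 24 h; reporter RNA quantified by RT-PCR, 6-FAM labeling, HpaI digestion and capillary electrophoresis; internal background marker fitted upward versus DMSO.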

Records with an inconclusive call do not appear. The source made the active and inactive calls. Rule for the calls, unless noted: active = hit-call score of the fitted dose curve at least 0.9, where 1 is the maximum; inactive = score below 0.9.

One may read the AC50 as the concentration giving half of the maximal activity seen.

Sequence of X-box-binding protein 1 (Homo sapiens) (P17861 whole entry, looked up): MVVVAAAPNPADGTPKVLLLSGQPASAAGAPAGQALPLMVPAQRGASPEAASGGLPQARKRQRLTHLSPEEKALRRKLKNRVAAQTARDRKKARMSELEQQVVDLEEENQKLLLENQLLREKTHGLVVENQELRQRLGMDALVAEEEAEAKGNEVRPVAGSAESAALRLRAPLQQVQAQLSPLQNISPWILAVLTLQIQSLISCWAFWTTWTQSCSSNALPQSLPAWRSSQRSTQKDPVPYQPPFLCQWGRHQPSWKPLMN
Sequence of Transcription factor Sp1 (Homo sapiens) (P08047 whole entry, looked up): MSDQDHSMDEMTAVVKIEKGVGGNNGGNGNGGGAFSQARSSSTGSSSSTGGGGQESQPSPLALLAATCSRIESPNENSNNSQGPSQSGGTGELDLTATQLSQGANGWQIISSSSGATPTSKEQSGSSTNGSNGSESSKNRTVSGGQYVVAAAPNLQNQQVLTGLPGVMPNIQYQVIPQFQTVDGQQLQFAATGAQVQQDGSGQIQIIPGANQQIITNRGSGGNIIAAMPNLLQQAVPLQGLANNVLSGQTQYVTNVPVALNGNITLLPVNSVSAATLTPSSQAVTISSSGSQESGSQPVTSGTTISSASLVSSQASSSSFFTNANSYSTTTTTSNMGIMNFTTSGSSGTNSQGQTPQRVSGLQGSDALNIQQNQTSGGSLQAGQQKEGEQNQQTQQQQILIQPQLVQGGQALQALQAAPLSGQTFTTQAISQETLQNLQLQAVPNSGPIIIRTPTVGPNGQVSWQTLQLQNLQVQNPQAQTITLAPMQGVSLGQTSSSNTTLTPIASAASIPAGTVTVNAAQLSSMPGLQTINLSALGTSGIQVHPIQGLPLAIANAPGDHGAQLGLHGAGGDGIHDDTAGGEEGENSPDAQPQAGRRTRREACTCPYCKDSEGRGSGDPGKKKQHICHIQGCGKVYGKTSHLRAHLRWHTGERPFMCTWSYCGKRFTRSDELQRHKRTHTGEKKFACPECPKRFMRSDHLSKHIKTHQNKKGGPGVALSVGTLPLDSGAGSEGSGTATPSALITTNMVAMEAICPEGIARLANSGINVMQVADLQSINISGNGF
Sequence of Estrogen receptor (Homo sapiens) (P03372 whole entry, looked up, the tested form may be a part): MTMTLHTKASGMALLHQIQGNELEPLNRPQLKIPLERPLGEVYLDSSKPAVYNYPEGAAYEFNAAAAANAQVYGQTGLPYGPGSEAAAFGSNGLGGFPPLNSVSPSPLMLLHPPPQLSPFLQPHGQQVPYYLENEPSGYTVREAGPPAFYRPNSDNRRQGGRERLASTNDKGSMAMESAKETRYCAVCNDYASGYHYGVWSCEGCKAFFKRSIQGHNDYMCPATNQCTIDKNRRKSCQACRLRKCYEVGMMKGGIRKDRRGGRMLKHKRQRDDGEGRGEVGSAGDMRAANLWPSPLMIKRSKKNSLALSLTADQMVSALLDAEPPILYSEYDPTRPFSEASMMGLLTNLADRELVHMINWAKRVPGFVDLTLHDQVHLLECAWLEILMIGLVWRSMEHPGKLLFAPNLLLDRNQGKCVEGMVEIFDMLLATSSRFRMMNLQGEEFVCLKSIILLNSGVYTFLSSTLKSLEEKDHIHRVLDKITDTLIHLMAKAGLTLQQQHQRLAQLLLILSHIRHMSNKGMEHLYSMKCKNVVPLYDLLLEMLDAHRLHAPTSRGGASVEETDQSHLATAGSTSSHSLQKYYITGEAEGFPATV
Sequence of Signal transducer and activator of transcription 3 (Homo sapiens) (P40763 whole entry, looked up): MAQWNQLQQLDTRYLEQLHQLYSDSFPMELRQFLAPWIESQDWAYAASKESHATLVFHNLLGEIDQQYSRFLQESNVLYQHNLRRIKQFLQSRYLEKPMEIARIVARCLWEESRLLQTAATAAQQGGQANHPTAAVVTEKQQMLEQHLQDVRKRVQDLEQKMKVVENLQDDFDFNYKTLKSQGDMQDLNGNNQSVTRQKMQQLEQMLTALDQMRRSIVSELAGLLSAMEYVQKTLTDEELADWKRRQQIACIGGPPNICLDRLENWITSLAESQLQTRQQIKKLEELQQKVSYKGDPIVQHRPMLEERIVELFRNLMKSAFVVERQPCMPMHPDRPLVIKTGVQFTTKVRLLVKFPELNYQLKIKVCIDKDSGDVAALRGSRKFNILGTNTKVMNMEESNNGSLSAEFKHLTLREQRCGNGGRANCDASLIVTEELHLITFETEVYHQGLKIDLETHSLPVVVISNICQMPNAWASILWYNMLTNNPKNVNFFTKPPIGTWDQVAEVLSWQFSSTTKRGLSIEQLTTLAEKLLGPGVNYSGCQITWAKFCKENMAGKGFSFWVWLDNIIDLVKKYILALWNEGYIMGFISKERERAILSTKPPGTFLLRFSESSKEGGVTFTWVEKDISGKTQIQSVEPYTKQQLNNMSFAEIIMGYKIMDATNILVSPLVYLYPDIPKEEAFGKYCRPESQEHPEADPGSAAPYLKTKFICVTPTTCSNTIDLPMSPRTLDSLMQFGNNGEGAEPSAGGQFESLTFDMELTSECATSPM
Sequence of Paired box protein Pax-6 (Homo sapiens) (P26367 whole entry, looked up): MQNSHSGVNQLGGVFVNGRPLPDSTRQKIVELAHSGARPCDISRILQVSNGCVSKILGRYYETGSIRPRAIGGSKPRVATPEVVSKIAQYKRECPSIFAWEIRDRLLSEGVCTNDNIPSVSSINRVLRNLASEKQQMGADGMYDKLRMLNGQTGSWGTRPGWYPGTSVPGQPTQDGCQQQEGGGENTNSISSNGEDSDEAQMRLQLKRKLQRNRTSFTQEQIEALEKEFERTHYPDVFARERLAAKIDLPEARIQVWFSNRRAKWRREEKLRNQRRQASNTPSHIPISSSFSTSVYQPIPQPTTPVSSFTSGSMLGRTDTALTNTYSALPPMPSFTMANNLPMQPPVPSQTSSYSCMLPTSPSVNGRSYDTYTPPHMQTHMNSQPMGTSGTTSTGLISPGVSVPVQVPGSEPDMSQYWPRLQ
Sequence of Nuclear receptor subfamily 1 group I member 3 (Homo sapiens) (Q14994 whole entry, looked up, the tested form may be a part): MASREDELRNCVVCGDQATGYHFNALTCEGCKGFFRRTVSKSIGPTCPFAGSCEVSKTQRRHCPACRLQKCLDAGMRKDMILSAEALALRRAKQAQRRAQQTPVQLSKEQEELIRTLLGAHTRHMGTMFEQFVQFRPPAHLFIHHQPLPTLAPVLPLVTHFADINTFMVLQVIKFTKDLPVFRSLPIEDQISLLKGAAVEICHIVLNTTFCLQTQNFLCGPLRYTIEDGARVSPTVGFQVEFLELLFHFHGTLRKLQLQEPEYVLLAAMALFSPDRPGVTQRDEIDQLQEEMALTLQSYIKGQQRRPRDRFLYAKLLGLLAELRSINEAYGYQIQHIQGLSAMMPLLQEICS

As for `CCOC(=O)CC1(C)OCC(C)O1` (configuration not stated), the outcome in test [1], in [2], in test [3], in test [4], in test [5] and in test [6] was inactive. In addition, the compound was called inactive in test [7], in test [8], in test [9], in test [10], in test [11] and in [12]. Further, the outcome in test [13] and in test [14] was inactive.
With `CC/C=C\CCCCO`, the compound was called inactive in test [1], in test [2], in test [4], in test [5], in test [6] and in test [15]. Further, the compound was classed as inactive in test [7], in test [8], in test [9], in [16], in [10] and in test [17]. The compound was classed as inactive in test [12], in test [13], in test [18] and in test [14].
For the compound `O=S1(=O)CC=CC1`, the outcome in [1], in [2], in test [3], in [4], in [5] and in test [15] was inactive. The result in test [7], in test [8], in test [9], in test [16], in test [10] and in [17] was inactive. Further, the compound was classed as inactive in test [13], in [18] and in test [14].
In the case of `CCCCCCCCOC(C)=O`, the compound was called inactive in test [1], in test [3], in test [4], in [5], in test [6] and in [7]. Also, the compound was classed as inactive in [8], in test [9], in [16], in test [17], in [13] and in test [18]. In addition, the AC50 in test [2] is 73.1 µM (active).
As to `CC(CCO)CC(C)(C)C` (configuration not stated), the compound was classed as inactive in test [1], in test [4], in test [5], in [6], in test [15] and in test [7]. In addition, the compound was called inactive in test [8], in [9], in [16], in test [10], in test [17] and in test [12]. In addition, the result in test [13] and in [18] was inactive.
